Assay outcomes (PubChem BioAssay)
CF NFkB block: blocks PAF-induced NF-kB reporter in cystic fibrosis cells; KKLEB NF-kB-GFP reporter, GFP fluorescence overnight; inhibition, % at 5 µM; 360,000 tested, 0.86% active; AID 588850;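 active means at least 50% inhibition at 5 µM, scaled per plate between neutral and stimulator controls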;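 further: PAF is a Pseudomonas aeruginosa culture filtrate used as stimulus; plate controls were PAF-stimulated DMSO wells for no effect and unstimulated DMSO wells for full effect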
Peg3 prom inh: inhibitors of Peg3 promoter. HeLa PEG-Prom luciferase reporter, luminescence, overnight. inhibition, % at 20 µM. 360,000 tested, 1.7% active;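 active means inhibition of at least 50% at 20 µM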
KKLEB tox: reduces viability of KKLEB cystic fibrosis airway cells | KKLEB CF airway cells viability, ATPlite luminescence, overnight; active compounds read low; cells stimulated with P. aeruginosa culture filtrate | activity change (cytotoxicity), % at 5 µM | 360,000 tested, 0.36% active | AID 602141;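 active means corrected activity change at or below -50% at 5 µM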
MITF TRPM1 inh: inhibitors of MITF-driven TRPM1 promoter in melanoma cells; SK-MEL-5 TRPM1 promoter luciferase, 24 h; inhibition, % at 12.5 µM; 330,000 tested, 0.83% active; AID 488899;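 active means mean inhibition across replicates of 60% or more, whatever share of single replicates reaches that level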
HIF-2a inh: HIF-2a inhibition. 786-0 RCC cells HIF-2a reporter, luciferase luminescence, overnight. inhibition, % at 18.8 µM. AID 624352. 360,000 tested, 0.72% active;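 active means inhibition of the luminescence signal of 40% or more relative to plate controls, in a single-dose primary screen at 18.75 µM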
B2AR ag: activates human beta-2 adrenergic receptor causing internalization. P07550. Am2.2-beta2AR cells, FAP receptor internalization, flow cytometry. response, % (no concentration beside the values). 340,000 tested, 0.43% active;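 active means response above a set limit, near 3 SD of response in nonfluorescent compounds, cut at about 42% in these data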
Target sequence (P07550 whole entry, looked up): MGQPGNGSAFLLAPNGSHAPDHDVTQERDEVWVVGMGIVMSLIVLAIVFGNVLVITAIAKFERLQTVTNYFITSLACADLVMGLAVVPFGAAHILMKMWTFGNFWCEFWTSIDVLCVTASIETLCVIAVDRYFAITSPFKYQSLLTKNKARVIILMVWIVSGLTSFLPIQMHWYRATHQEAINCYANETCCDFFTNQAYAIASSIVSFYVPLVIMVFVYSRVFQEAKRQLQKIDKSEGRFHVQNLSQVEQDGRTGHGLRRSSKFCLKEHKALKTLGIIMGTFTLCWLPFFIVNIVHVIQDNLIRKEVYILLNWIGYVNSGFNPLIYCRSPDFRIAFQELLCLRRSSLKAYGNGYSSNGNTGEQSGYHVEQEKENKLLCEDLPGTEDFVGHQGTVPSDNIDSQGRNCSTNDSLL
CF NFkB conf: confirmation of cystic fibrosis induced NF-kB inhibitors; shares compounds with CF NFkB block; KKLEB CF airway cells, PAF-induced NF-kB-GFP fluorescence, overnight; inhibition, % at 5 µM; 1,300 tested, 64% active; AID 602472; in the data active means inhibition above about 40%;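 further: stimulus PAF is a Pseudomonas aeruginosa filtrate and not platelet activating factor; plate controls were DMSO wells with stimulus for no effect and unstimulated DMSO wells for full effect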
* = called active by the depositor; x = no result given; ! = not active in a repeat. Sampled rows, rich in hits. Any-hit rate of the full collection: about 2.8%.

SMILES	CF NFkB block	Peg3 prom inh	KKLEB tox	MITF TRPM1 inh	HIF-2a inh	B2AR ag	CF NFkB conf
CCCCN1C(=O)C(CC(=O)NCc2cccc3ccccc23)CC(C(=O)N2CCCCCC2)=C1C (stereo not drawn)	x	x	x	x	16	x	x
Nc1nccc(SCc2ccc(Cl)cc2Cl)n1	57*	11	-15	5	-34	0	55*
CC(C)(C)c1ccc(C(O)c2ncc(-c3ccc4ccccc4c3)[nH]2)cc1 (stereo not drawn)	-6	-13	-2	x	-72	x	x
OC(CN1CCN(c2ccccn2)CC1)Cn1c2ccc(Cl)cc2c2cc(Cl)ccc21 (stereo not drawn)	2	36	-7	-22	10	2	x
N=c1sc2ccccc2n1-c1ccccc1	2	22	0	-1	-13	-8	x
Cc1cc(Br)cn2c(Cc3cccc(F)c3)c(-c3ccccc3)nc12	36	12	-2	x	-26	x	x
CCc1cc(-c2[nH]ncc2-c2ccc(OC)cc2)c(O)cc1O	76*	55*	3	-1	31	-6	81*
O=C1C2C(c3ccccc3)CC=CC2[C@H](c2ccc3ccccc3c2)N1Cc1ccccc1 (stereo partly drawn)	55*	15	-33	-17	37	24	43*
O=C1CC(c2ccc(O)c(O)c2)Oc2c1ccc(O)c2O (stereo not drawn)	12	-21	-16	-8	13	-4	x
Cc1ccc(Cc2c(-c3ccco3)nc3c(C)cc(Br)cn23)cc1	51*	-60	-16	x	-1	x	-14
C=CCn1cnc2c(c1=O)c1nc3ccccc3nc1n2/N=C/c1cc(OC)c(OC)c(OC)c1	51*	1	11	9	-57	3	117*
CCN1CCN(Cc2ccc(NC(=O)c3ccc(C)c(NC(=O)c4cccc5[nH]ccc45)c3)cc2C(F)(F)F)CC1	54*!	42	-15	4	-23	17	49*
O=C(Nc1nc2ccc(Cl)cc2s1)[C@@H]1CCCN1C(=O)c1cccs1	53*	-108	-21	-22	-130	-6	39
COc1ccc(CCNC(=O)c2cccc([N+](=O)[O-])c2)cc1OC	62*	7	6	-7	29	0	22
CN(C)c1ccc(Cc2ccc(N(C)C)cc2)cc1	4	-10	-5	x	-36	22	x
CCCCNC(=O)C1(C)CCCCN1C(=O)c1cc(C)n(C(C)(C)C)n1 (stereo not drawn)	10	7	1	x	-1	x	x
C[C@@H](O)CNC(=O)c1[nH]cnc1C(=O)Nc1ccc(CNC(=O)OC(C)(C)C)cc1	-7	28	8	x	10	x	x
COc1ccc2[nH]c3c(c2c1)CC(C)NC3=O (stereo not drawn)	61*	2	-6	13	13	4	71*
CCCn1c(SC(C)C(=O)NC2CCCC(C)C2C)n[nH]c1=O (stereo not drawn)	19	14	-16	x	11	x	x
O=S(=O)(c1cccc2cnccc12)N1CCCNCC1	50*	-10	-7	-11	32	0	58*
C[C@H]1CN([C@@H](C)CO)C(=O)CCCn2nncc2CO[C@H]1CN(C)C(=O)c1ccc(N2CCN(C)CC2)cc1	14	-11	-4	x	8	x	x
Nc1nc(-c2ccccc2)nc(-c2ccccc2O)n1	57*	1	-14	6	-195	12	-38
O=C(CSc1nc(C2CC2)nc2ccccc12)Nc1ccccc1Cl	60*	9	-36	29	2	-5	8
CC(C)c1nc(NCCO)c(C#N)c2c1CCCC2	71*	10	-10	-12	36	3	55*
CC(=O)Oc1ccc(N(C(C)=O)S(=O)(=O)c2ccccc2)c2ccccc12	69*	6	0	x	13	x	10
SMILES	CF NFkB block	Peg3 prom inh	KKLEB tox	MITF TRPM1 inh	HIF-2a inh	B2AR ag	CF NFkB conf
CC1C(c2ccccc2)OCCN1C(=S)Nc1ccc(S(=O)(=O)N2CCCCC2)cc1 (stereo not drawn)	58*	20	-1	x	16	x	60*
O=C(c1ccc(CSc2nc3ccncc3[nH]2)cc1)N1CCCCCC1	0	-23	-40	-50	-101	-10	x
CN(C)c1ccc(CC(=O)N2CCCC(c3cc(C(=O)Nc4ccc(C(C)(C)C)cc4)no3)C2)cc1 (stereo not drawn)	-20	18	20	x	-3	x	x
Cc1cccc(NC(=O)c2nc[nH]c2C(=O)NCCCNC(=O)c2[nH]cnc2C(=O)Nc2cccc(C)c2)c1	64*	93*	-25	-14	5	7	79*
Cc1c(Cl)cccc1NC(=O)CSc1nc2ncc(Cl)cc2[nH]1	62*	4	-7	-1	-12	1	51*
CCCCCCc1cc2cc(C(=O)OCC)c(=O)oc2cc1O	53*	27	-32	3	-45	15	78*
Cc1ccc(NC2CCCN(C(=O)c3cc(C(C)C)nn3C)C2)cc1C (stereo not drawn)	-11	-14	-6	x	-14	x	x
COc1cccc(NC(=O)Nc2cc(C(=O)NC(C)C)ccc2N2CC3CC(C2)c2cccc(=O)n2C3)c1 (stereo not drawn)	-4	0	-20	15	7	-7	x
CC1(C(=O)NS(=O)(=O)C2CC2)CCCN(C(=O)C2(c3ccc(Cl)cc3)CCCC2)C1 (stereo not drawn)	-7	7	13	x	15	x	x
O=C(NCC(F)(F)F)c1cc2c(c(-c3cccc(-c4ccccc4F)c3)n1)[C@H](CCO)N(C(=O)CC1CC1)C2	x	x	x	x	0	x	x
COC(=O)N1C(=O)[C@@](c2ccc(OC)cc2)(C(C)C)N1C(=O)OC	69*	46	-12	-7	27	21	57*
COc1ccc(-c2csc3ncnc(NCCO)c23)cc1	77*	13	-5	0	36	4	86*
Cc1nc([N+](=O)[O-])c(Br)n1CC(=O)c1ccc(Br)cc1	53*	38	-42	32	35	19	11
S=c1nc2ccccc2c2nc(-c3ccccc3Cl)[nH]n12	-35	-128	0	-3	-145	1	x
CC(C)C[C@@H](CN1CCCC1CN1C(=S)NC[C@@H]1Cc1ccc(O)cc1)N1C[C@H](Cc2ccc(O)cc2)N(CC2CCCCCC2)C1=S (stereo partly drawn)	52*	91*	0	2	-35	11	61*
CCOC(=O)[C@]12CCC=C1N(Cc1cccc3ccccc13)C(=O)[C@H](CC(=O)NCCc1ccccc1OC)C2	x	x	x	x	-20	x	x
O=C(N/N=C/c1cccc([N+](=O)[O-])c1)c1cccc(Br)c1	5	-98	-8	-66	-103	-13	x
COc1ccc(C2CC(c3cccs3)=NN2C(=O)c2ccccc2)cc1OC (stereo not drawn)	2	8	5	-8	10	2	x
